The whole screen tested about 39,000 compounds, of which about 3,300 (8.5%) were called active. The list comes from a sample in which actives are over-represented; it also holds similar structures and randomly drawn compounds.
The compounds below were run on HepG2 (assay: cytotoxicity call (relative viability < 0.9)). Details: 10 µM.

| Compound | cytotoxicity call |
| --- | --- |
| C[C@H]1CN([C@@H](C)CO)C(=O)c2cccc(NC(=O)Nc3cccc4ccccc34)c2O[C@H]1CN(C)CC1CCCCC1 | inactive |
| Cc1noc(C)c1NC(=O)N(C)C[C@@H]1Oc2c(NC(=O)Nc3cccc4ccccc34)cccc2C(=O)N([C@@H](C)CO)C[C@@H]1C | inactive |
| C[C@@H]1CCCCO[C@H](CN(C)C(=O)Cc2ccccc2)[C@@H](C)CN([C@@H](C)CO)C(=O)c2cc(NC(=O)Nc3ccc(C(F)(F)F)cc3)ccc2O1 | inactive |
| CC1CC(OC(=O)c2ccccc2O)CC(C)(C)C1 (configuration not stated) | active |
| C[C@@H]1CN([C@H](C)CO)C(=O)c2cc(NC(=O)c3ccccc3)ccc2O[C@@H](C)CCCCO[C@@H]1CN(C)Cc1ccncc1 | inactive |
| Cc1ccc(S(=O)(=O)Nc2ccc3c(c2)C(=O)N([C@@H](C)CO)C[C@H](C)[C@H](CN(C)C(=O)Nc2cccc4ccccc24)OCCCC[C@@H](C)O3)cc1 | inactive |
| C[C@@H]1CN([C@@H](C)CO)C(=O)c2cc(NC(=O)Nc3ccc(C(F)(F)F)cc3)ccc2O[C@@H](C)CCCCO[C@@H]1CN(C)CC1CCCCC1 | active |
| COc1ccc(S(=O)(=O)Nc2ccc3c(c2)C(=O)N([C@@H](C)CO)C[C@@H](C)[C@@H](CN(C)Cc2ccccc2)OCCCC[C@@H](C)O3)cc1 | inactive |
| CS(C)(=O)=O | active |
| CC[C@H](C)[C@H]1O[C@]2(CC[C@@H]1C)C[C@@H]1C[C@@H](C/C=C(\C)[C@@H](O[C@H]3C[C@H](OC)[C@@H](O[C@H]4C[C@H](OC)[C@@H](O)[C@H](C)O4)[C@H](C)O3)[C@@H](C)/C=C/C=C3\CO[C@@H]4[C@H](O)C(C)=C[C@@H](C(=O)O1)[C@]34O)O2 | active |
| C[C@H]1CN([C@@H](C)CO)C(=O)c2cc(NS(=O)(=O)c3ccc(F)cc3)ccc2O[C@@H]1CN(C)Cc1ccc(Oc2ccccc2)cc1 | inactive |
| C[C@H]1CN([C@@H](C)CO)C(=O)c2cc(NS(=O)(=O)c3ccc(Cl)cc3)ccc2O[C@H]1CN(C)Cc1ccc(C(F)(F)F)cc1 | inactive |
| O=C(C[C@H]1CC[C@H]2[C@@H](COC[C@@H](O)CN2S(=O)(=O)c2ccccc2Cl)O1)NCCc1ccncc1 | inactive |
| COc1ccc(NC(=O)N(C)C[C@H]2Oc3ccc(NC(=O)Nc4ccc(C(F)(F)F)cc4)cc3C(=O)N([C@H](C)CO)C[C@@H]2C)cc1 | inactive |
| Cc1ccc(S(=O)(=O)N(C)C[C@@H]2Oc3ncc(-c4ccncc4)cc3C(=O)N([C@H](C)CO)C[C@H]2C)cc1 | inactive |
| O=C(CSc1nnc(-c2ccccc2)n1C1CCCCC1)Nc1ccc(S(=O)(=O)Nc2ccccn2)cc1 | inactive |
| CC(C)NC(=O)Nc1ccc2c(c1)CC(=O)N([C@H](C)CO)C[C@H](C)[C@H](CN(C)Cc1ccc(C(=O)O)cc1)O2 | inactive |
| C[C@H]1CN([C@@H](C)CO)C(=O)Cc2cc(NC(=O)Nc3ccc(Cl)c(Cl)c3)ccc2O[C@H]1CN(C)S(=O)(=O)c1ccc(Cl)cc1 | active |
| OC[C@H]1CC[C@@H]2O[C@H](CCc3ccc(C#Cc4ccccc4)cc3)[C@@H](n3cc(-c4ccccc4)nn3)C[C@@H]2O1 | active |
| CN1CCN(C(=O)c2nn(C)c3c2CCN(S(C)(=O)=O)C3)CC1 | inactive |
| COc1ccc(C#Cc2cnc3c(c2)C(=O)N([C@H](C)CO)C[C@H](C)[C@@H](CN(C)C(=O)CN(C)C)O3)cc1 | inactive |
| COC(=O)[C@@H](Cc1ccccc1)N[C@H](/C=C/C1CC1)[C@@H](O)CCn1cc(-c2cccc(/C=C/C(=O)NO)c2)nn1 | inactive |

| Compound | cytotoxicity call |
| --- | --- |
| COc1ccc(S(=O)(=O)N(C)C[C@H]2Oc3c(NC(=O)c4ccncc4)cccc3C(=O)N([C@@H](C)CO)C[C@H]2C)cc1 | active |
| CN(C)CC(=O)N[C@@H]1C=C[C@H](CC(=O)NCCN2CCCCC2)O[C@H]1CO | inactive |
| CO[C@@H]1CN(C)C(=O)c2cc(NC(=O)C3CCCC3)ccc2OC[C@@H](C)N(C(=O)Nc2ccc(C(F)(F)F)cc2)C[C@H]1C | inactive |
| C[C@H]1CN([C@@H](C)CO)C(=O)c2cccc(NC(=O)Nc3ccc4c(c3)OCO4)c2O[C@@H]1CN(C)Cc1ccc(Oc2ccccc2)cc1 | inactive |
| C[C@H]1CN([C@@H](C)CO)C(=O)c2cccc(NS(=O)(=O)c3cccs3)c2O[C@H]1CN(C)S(=O)(=O)c1cn(C)cn1 | inactive |
| CC(C)NC(=O)N(C)C[C@H]1Oc2ccc(NC(=O)C3CCCCC3)cc2CC(=O)N([C@H](C)CO)C[C@H]1C | inactive |
| COc1cc(C)nc(SCC(N)=O)n1 | inactive |
| C[C@@H]1CN([C@@H](C)CO)C(=O)c2cccc(NC(=O)Nc3ccc(F)cc3)c2O[C@H]1CN(C)CC1CCCCC1 | inactive |
| Cc1noc(C)c1S(=O)(=O)Nc1ccc2c(c1)C(=O)N([C@H](C)CO)C[C@H](C)[C@@H](CN(C)C(=O)NC1CCCCC1)O2 | inactive |
| C[C@@H]1CN([C@@H](C)CO)C(=O)c2cc(NC(=O)CCC(F)(F)F)ccc2O[C@H]1CN(C)C(=O)Nc1ccc(C(F)(F)F)cc1 | inactive |
| C[C@H]1CCCCO[C@@H](CN(C)Cc2ccc3c(c2)OCO3)[C@@H](C)CN([C@@H](C)CO)C(=O)c2cc(NS(=O)(=O)c3ccc(Cl)cc3)ccc2O1 | inactive |
| CNC(=O)c1ccc(Nc2ncc(C(F)(F)F)c(NCc3nccnc3N(C)S(C)(=O)=O)n2)cc1 | active |
| CC(C)NC(=O)Nc1ccc2c(c1)C(=O)N([C@H](C)CO)C[C@@H](C)[C@H](CN(C)S(=O)(=O)c1cn(C)cn1)O2 | inactive |
| C[C@@H]1CN([C@H](C)CO)C(=O)c2cc(Br)cnc2O[C@@H]1CN(C)Cc1ccc2c(c1)OCO2 | inactive |
| COc1cccc(NC(=O)N(C)C[C@@H]2Oc3cc(C#Cc4ccncc4)ccc3S(=O)(=O)N([C@H](C)CO)C[C@H]2C)c1 | active |
| CC(C)CC#Cc1ccc2c(c1)O[C@@H](CN(C)Cc1cncnc1)[C@@H](C)CN([C@H](C)CO)S2(=O)=O | inactive |
| N#CCNC(=O)Cc1ccccc1 | inactive |
| C[C@H](CO)N1C[C@H](C)[C@H](CN(C)S(=O)(=O)c2ccc(F)cc2)Oc2ncc(C#Cc3cccc(F)c3)cc2C1=O | active |
| C[C@@H]1CN([C@@H](C)CO)C(=O)c2cccc(NC(=O)Nc3ccc(F)cc3)c2O[C@@H]1CN(C)Cc1ccc(C(=O)Nc2ccccc2N)cc1 | active |
| C[C@H]1CCCCO[C@@H](CN(C)Cc2ccc3c(c2)OCO3)[C@@H](C)CN([C@@H](C)CO)C(=O)c2cc(NC(=O)Nc3ccc(F)cc3)ccc2O1 | inactive |
| O=C(C[C@H]1CC[C@@H]2[C@H](COC[C@@H](O)CN2C(=O)Nc2cccc(Cl)c2)O1)NCc1ccccc1F | active |
| CCCNC(=O)c1cc2c(c(-c3cccc(-c4ccc(F)cc4)c3)n1)[C@H](CCO)N([S@@](=O)C(C)(C)C)C2 | inactive |

| Compound | cytotoxicity call |
| --- | --- |
| COc1ccc(S(=O)(=O)Nc2ccc3c(c2)C(=O)N([C@H](C)CO)C[C@H](C)[C@@H](CN(C)Cc2ccc(C(F)(F)F)cc2)OCCCC[C@@H](C)O3)cc1 | inactive |
| C[C@@H]1CCCCO[C@@H](CN(C)Cc2ccc3c(c2)OCO3)[C@H](C)CN([C@H](C)CO)C(=O)c2cc(NS(=O)(=O)c3ccc(F)cc3)ccc2O1 | inactive |
| N=C(N)Nc1nc(=O)c2ccccc2[nH]1 | inactive |
| C[C@@H]1CN([C@H](C)CO)C(=O)c2c(c3ccccc3n2C)-c2ccccc2CO[C@@H]1CN(C)CC1CCCCC1 | inactive |
| Cc1nc(CCO)cs1 | inactive |
| C[C@@H]1CCCCO[C@@H](CN(C)CC2CCCCC2)[C@H](C)CN([C@@H](C)CO)C(=O)c2cc(NC(=O)Nc3ccc4c(c3)OCO4)ccc2O1 | inactive |
| C[C@@H]1CN([C@@H](C)CO)C(=O)c2cccc(NC(=O)C3CCCCC3)c2O[C@@H]1CN(C)C(=O)Nc1cccc2ccccc12 | inactive |
| O=C(C[C@H]1CC[C@H]2[C@@H](COC[C@@H](O)CN2C(=O)Nc2ccc(Cl)cc2)O1)NC1Cc2ccccc2C1 | active |
| C[C@H](CO)N1C[C@H](C)[C@H](CN(C)Cc2ccc(-c3ccccc3)cc2)Oc2ccc(NC(=O)NC3CCCCC3)cc2C1=O | inactive |
| NCC1OC(OC2C(N)CC(N)C(OC3OC(CO)C(O)C(N)C3O)C2O)C(N)CC1O (configuration not stated) | inactive |
| COC(=O)[C@@H](Cc1ccccc1)N[C@H](/C=C/C1CC1)[C@@H](O)CCn1cc(-c2ccc(C(=O)NO)cc2)nn1 | active |
| C[C@H]1CN([C@@H](C)CO)C(=O)Cc2cc(NC(=O)CCCCCC(=O)Nc3ccccc3N)ccc2O[C@H]1CN(C)Cc1ccc(Cl)c(Cl)c1 | inactive |
| COC(=O)C[C@@H]1CC[C@@H]2[C@H](COC[C@H](O)CN2S(=O)(=O)c2ccccc2C)O1 | inactive |
| COc1ccc(S(=O)(=O)Nc2ccc3c(c2)C(=O)N([C@@H](C)CO)C[C@@H](C)[C@@H](CN(C)C(=O)Nc2ccc4c(c2)OCO4)OCCCC[C@H](C)O3)cc1 | inactive |
| C[C@@H]1CN([C@@H](C)CO)C(=O)c2cccc(NS(=O)(=O)c3ccccc3)c2O[C@H]1CN(C)S(=O)(=O)c1cccs1 | inactive |
| COc1ccc(S(=O)(=O)Nc2ccc3c(c2)C(=O)N([C@@H](C)CO)C[C@H](C)[C@H](CN(C)C(=O)Nc2cccc4ccccc24)OCCCC[C@@H](C)O3)cc1 | inactive |
| C[C@@H]1CN([C@H](C)CO)C(=O)c2cccc(NC(=O)c3ccncc3)c2O[C@@H]1CN(C)S(=O)(=O)c1ccccc1 | inactive |
| COCC(=O)N1C[C@H](C)[C@H](OC)CN(C)C(=O)c2ccc(NC(=O)Nc3ccccc3)cc2OC[C@H]1C | inactive |
| Cc1ccc(S(=O)(=O)N2C[C@H](O)COC[C@H]3O[C@H](CC(=O)NCc4ccc(Cl)c(Cl)c4)CC[C@@H]32)cc1 | inactive |
| N[C@@H](Cc1ccc2nonc2c1)C(=O)O | inactive |

Reference: the antibiotic and cytotoxicity screens of Wong et al. (2023)
